Sampled rows, rich in hits. Any-hit rate of the full collection: about 3.1%.
LGR2 antag – inhibitors of bursicon-induced Drosophila LGR2 receptor cAMP signaling. HEK293 LGR2, CRE-luciferase, bursicon-stimulated, 4 h. AID 720647. actives 0.35% (n = 380,000). inhibition, % at 9.99 µM;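 active = drop in luminescence signal, shown as inhibition above about 50% in the replicate tests, limit read from the data, passing the limit was not always enough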;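 note: agonist challenge used bursicon conditioned medium at about half maximal strength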
EBV LMP1 NFkB – inhibitors of Epstein-Barr LMP1-induced NF-kappaB reporter; LMP1-induced NF-kappaB luciferase reporter cells, luminescence; inhibition, % at 12.5 µM; actives 0.69% (n = 350,000); in the data active = inhibition above about 41%;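 note: 0% = neutral control wells and 100% = reference inhibitor control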
EWS-Fli block – EWS/Fli transcriptional activity inhibition; A673 NR0B1-luciferase reporter, viability-normalised; actives 0.67% (n = 350,000); inhibition, % at 12.6 µM;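 active = mean inhibition of at least 50% after viability correction, with every replicate also passing that limit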;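 note: firefly luciferase signal divided by Alamar Blue viability fluorescence both relative to DMSO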
TWEAK Fn14 block – blocks TWEAK-Fn14 interaction in a reporter cell assay; inhibition, % at 10 µM; TWEAK-stimulated Fn14 reporter cells, luciferase luminescence, 8 h; actives 2% (n = 360,000); AID 1159606; in the data active = inhibition above about 50%
TROY signal inh – inhibitors of TROY-dependent NF-kB signaling. AID 1347056. inhibition, % at 10 µM. Q293 LMP1-TROYcd NF-kB luciferase reporter, 4 h. actives 0.98% (n = 360,000);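 active = compounds whose plate-normalised and pattern-corrected inhibition of the luciferase reporter signal at the single screening dose is 50% or more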
PAX8 inh HTS – PAX8 transcriptional activity inhibition; RMG-I TPO-luciferase reporter, SteadyGlo, 24 h; inhibition, % at 12.6 µM; actives 1.2% (n = 360,000); AID 652154;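 active = mean replicate inhibition at least 60% with every replicate also reaching 60%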;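 note: luciferase light reporting Pax8 driven TPO promoter activity; plate controls were median of neutral control wells for no effect and mitoxantrone controls for full effect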
DNA binder FP – binds DNA displacing acridine orange; salmon sperm DNA acridine orange fluorescence polarization; AC35, µM (doses to about 68 µM), without a hit: at the top dose activity change, negative = DNA binding; AID 720586; actives 2% (n = 640); shares compounds with EWS-Fli block;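 active = fitted curve reaches a 35% signal fall AC35 below twice the sample's top valid tested dose, actives reach about 48 µM in these data; inactive = the rest, including activity in the rising direction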;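 note: lower polarization ratio signals compound binding to DNA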
* marks the source's active call; other numbers are inactive results; ! = not confirmed by another sample.

Screening CCOC(=O)c1cnn(CCOC(=O)c2cccs2)c1NC(=O)c1cccs1 returned LGR2 antag 7, EBV LMP1 NFkB 1, TWEAK Fn14 block 3 and TROY signal inh 11.
CCOC(=O)c1sc2nc(C)nc(NCCc3ccccn3)c2c1C was read as LGR2 antag -1, EBV LMP1 NFkB 6, EWS-Fli block 10, TWEAK Fn14 block 11, TROY signal inh 7 and PAX8 inh HTS 12.
Cc1cc(-c2nc3ccccc3s2)ccc1N was read as LGR2 antag 54*, EBV LMP1 NFkB 2, EWS-Fli block 61*, TWEAK Fn14 block 83*, TROY signal inh 32, PAX8 inh HTS 15 and DNA binder FP -11%.
C[C@H](CO)N1C[C@H](C)[C@@H](CN(C)Cc2ccc(C(F)(F)F)cc2)OCCCC[C@H](C)Oc2ccc(NC(=O)Cc3ccccc3)cc2C1=O was read as LGR2 antag 12, EWS-Fli block 7 and PAX8 inh HTS 80*.
O=C(N/N=C/c1ccc(Sc2nc3ccccc3[nH]2)o1)c1ccncc1 was read as LGR2 antag 6, EBV LMP1 NFkB 11, EWS-Fli block 6, TWEAK Fn14 block 3, TROY signal inh -7 and PAX8 inh HTS 12.
COc1cccc(CN2CCC2(C)C(=O)Nc2cccc3cccnc23)c1F (stereo not drawn) was read as LGR2 antag 16, EWS-Fli block 59*, TWEAK Fn14 block 1, TROY signal inh 16, PAX8 inh HTS 38 and DNA binder FP -8%.
`COCCNC(=O)C[C@@H]1C[C@@H]2c3cc(NC(=O)c4cccnc4)ccc3O[C@@H]2[C@H](CO)O1` gave LGR2 antag 0, EWS-Fli block 4 and PAX8 inh HTS 2.
`COc1ccc(CN2CC3(CCN(C(=O)Cc4ccncc4)CC3)c3c([nH]c4cc(OC)ccc34)[C@@H]2CO)cc1` gave LGR2 antag 16 and EWS-Fli block -4.
For O=C(CC1CC1)Nc1ccc2c(c1)[C@H]1C[C@@H](CC(=O)NC3CCCCC3)O[C@@H](CO)[C@H]1O2 the results were LGR2 antag 8, EWS-Fli block -6 and PAX8 inh HTS 2.
`C[C@H](CO)N1C[C@H](C)[C@H](CN(C)C(=O)C2CCOCC2)Oc2ncc(C3=CCCCC3)cc2C1=O` gave LGR2 antag 5, EWS-Fli block -2 and PAX8 inh HTS 6.
Screening COc1ccccc1NC(=O)N1CCCCN2[C@H](CO)[C@H](c3ccc(-c4cccc(C)c4)cc3)[C@H]2C1 returned LGR2 antag 21, EWS-Fli block 61*, PAX8 inh HTS 104* and DNA binder FP -6%.
Screening Cc1ccc(C(C)C)c(OCc2ccc(C(=O)N/N=C/c3ccc(O)cc3O)cc2)c1 returned EBV LMP1 NFkB 17, EWS-Fli block 63*, TWEAK Fn14 block 27, TROY signal inh -7, PAX8 inh HTS inconclusive and DNA binder FP 13%.
`Cc1cccc(NC(=O)CCc2ccc(N3C(N)=NC(N)=NC3(C)C)cc2)c1` gave LGR2 antag 9, EBV LMP1 NFkB 1, EWS-Fli block inconclusive, TWEAK Fn14 block -11, TROY signal inh -6 and PAX8 inh HTS 65*.
CCN1C/C(=C/c2ccc(N3CCOCC3)cc2)C(=O)/C(=C/c2ccc(N3CCOCC3)cc2)C1 was read as LGR2 antag 41, EBV LMP1 NFkB -69, EWS-Fli block 70*, TWEAK Fn14 block 17, TROY signal inh 8, PAX8 inh HTS 31 and DNA binder FP 15µM*.
For Cc1ccc(S(=O)(=O)Nc2ccc3c(c2)C(=O)N([C@H](C)CO)C[C@H](C)[C@@H](CN(C)Cc2ccc(C(F)(F)F)cc2)OCCCC[C@H](C)O3)cc1 the results were LGR2 antag 21, EWS-Fli block 69*, PAX8 inh HTS 97* and DNA binder FP -11%.
Screening CCCCc1c(-c2ccccc2OC)ncn1Cc1ccc(C(C)(C)C)cc1 returned LGR2 antag 37, EWS-Fli block 62*, PAX8 inh HTS 72* and DNA binder FP 5%.
For Cc1c(Cc2ccc3c(c2)OCO3)sc(NC(=O)C(C)(C)C)c1C#N the results were LGR2 antag -9, EBV LMP1 NFkB -9, EWS-Fli block 55*, TWEAK Fn14 block 16, TROY signal inh 20, PAX8 inh HTS -11 and DNA binder FP -3%.
`CCOC(=O)c1ccc(-n2cc(C(=O)c3cccnc3)nn2)cc1` gave LGR2 antag 2, EBV LMP1 NFkB -8, EWS-Fli block 1, TWEAK Fn14 block 2, TROY signal inh -10 and PAX8 inh HTS -7.
Screening CCn1c(C)cc(/C=C2\NC(=O)N(CC(=O)Nc3cccc(C)c3)C2=O)c1C returned EBV LMP1 NFkB -3, TWEAK Fn14 block -17 and TROY signal inh 1.
`COc1ccc(C#Cc2ccc([C@H]3[C@H](CO)N4C(=O)CN(C(=O)c5ccc(F)cc5)C[C@@H]34)cc2)cc1` gave LGR2 antag 27 and EWS-Fli block -11.
COC(=O)N1C(=O)[C@](CC(C)C)(c2ccccc2)N1C(=O)OC was read as LGR2 antag -6, EBV LMP1 NFkB 9, EWS-Fli block 0, TWEAK Fn14 block 35, TROY signal inh 2 and PAX8 inh HTS -11.
Screening C(=Cc1nc2ccccc2o1)c1ccc2c(c1)OCO2 returned LGR2 antag 81*, EBV LMP1 NFkB 45*, EWS-Fli block 69*, TWEAK Fn14 block 86*, TROY signal inh 58*, PAX8 inh HTS 3 and DNA binder FP 3%.
CCN(CC)c1ccc(C2NC(=O)c3ccccc3N2)cc1 (stereo not drawn) was read as LGR2 antag 88*, EBV LMP1 NFkB 43*, EWS-Fli block 62*, TWEAK Fn14 block 95*, TROY signal inh 77*, PAX8 inh HTS inconclusive and DNA binder FP 6%.
C[C@@H]1CN([C@@H](C)CO)C(=O)c2cc(NC(=O)Nc3ccc(C(F)(F)F)cc3)ccc2O[C@@H](C)CCCCO[C@H]1CN(C)Cc1ccc(C(=O)O)cc1 was read as LGR2 antag 22, EWS-Fli block -9 and PAX8 inh HTS -1.
C/C=C/c1ccc([C@@H]2[C@H](CO)N(CCC(F)(F)F)C23CN(C(=O)CN(C)C)C3)cc1 was read as LGR2 antag -2, EWS-Fli block 3 and PAX8 inh HTS -3.
`CN(C)c1ccc(/C=N/Nc2nc3ccccc3o2)cc1` gave LGR2 antag 67*, EBV LMP1 NFkB 24, EWS-Fli block 68*, TWEAK Fn14 block 81*, TROY signal inh 53*, PAX8 inh HTS -19 and DNA binder FP -7%.

Assay outcomes: PubChem BioAssay, several laboratories
